The whole screen tested about 39,000 compounds, of which about 3,300 (8.5%) were called active. The sample as a whole holds a higher share of actives than the screen did.

The assay has as its system HepG2. The experiment in a line: cytotoxicity call (relative viability < 0.9). Particulars: 10 µM.
On to `C[C@@H]1CCCCO[C@@H](CN(C)Cc2ccc(Cl)c(Cl)c2)[C@@H](C)CN([C@H](C)CO)C(=O)c2cc(NC(=O)Nc3ccc(C(F)(F)F)cc3)ccc2O1`, for which the cytotoxicity call is “inactive”. In the case of `C[C@@H]1CN([C@@H](C)CO)S(=O)(=O)c2ccc(C#C[C@@H](C)O)cc2O[C@H]1CN(C)C(=O)c1ccccc1`, the cytotoxicity call is “inactive”.

On to `COc1ccccc1CNC(=O)C[C@H]1CC[C@H]2[C@@H](COC[C@H](O)CN2C(=O)Nc2ccc(F)cc2)O1`, for which the cytotoxicity call is “active”. The entry for `COc1ccc(CNC(=O)c2cc3c(c(-c4cccc(-c5ccc(C#N)cc5)c4)n2)[C@@H](CCO)N([S@](=O)C(C)(C)C)C3)cc1` is “inactive”; for `C=CC[C@H](CC(=O)NCCO)C(=O)NC[C@H](OC(=O)[C@@H](CC=C)CC(=O)OC(C)(C)C)c1ccccc1` it is “inactive”; for `COc1ccc(CN2C[C@@H](C)[C@H](OC)CN(C)C(=O)c3cc(NC(=O)c4nc5ccccc5s4)ccc3OC[C@@H]2C)cc1` it is “active”. With `O=c1[nH]nc(N2CCOCC2)c(=O)[nH]1`, the cytotoxicity call is “inactive”.

As for `C[C@H](CO)N1C[C@H](C)[C@H](CN(C)C(=O)Nc2cccc(C(F)(F)F)c2)OCc2ccccc2-c2c(n(C)c3ccccc23)C1=O`, the cytotoxicity call is “inactive”. The entry for `C[C@@H]1CCCCO[C@H](CN(C)Cc2ccccc2)[C@@H](C)CN([C@H](C)CO)C(=O)c2cc(NS(=O)(=O)c3ccc(F)cc3)ccc2O1` is “inactive”; for `O=C(C[C@@H]1C=C[C@H](NC(=O)C2CC2)[C@@H](CO)O1)NCCCN1CCOCC1` it is “inactive”. As for `COc1ccc(CN(C)C[C@H]2OCCCC[C@@H](C)Oc3ccc(NC(=O)Nc4ccc5c(c4)OCO5)cc3C(=O)N([C@@H](C)CO)C[C@@H]2C)cc1`, the cytotoxicity call is “inactive”. Take `COc1cccc(OC)c1C(=O)NN`: the cytotoxicity call was “inactive”. The entry for `Cc1cn(-c2cc(NC(=O)c3ccc(C)c(Nc4nccc(-c5cccnc5)n4)c3)cc(C(F)(F)F)c2)cn1` is “active”. Then `Cc1ccc(S(=O)(=O)Nc2ccc3c(c2)CC(=O)N([C@@H](C)CO)C[C@@H](C)[C@@H](CN(C)Cc2ccc(Cl)c(Cl)c2)O3)cc1`, with “active”; and `C[C@H]1CN([C@@H](C)CO)C(=O)Cc2cc(NC(=O)Cc3ccccc3)ccc2O[C@@H]1CN(C)Cc1ccc(C(F)(F)F)cc1`, with “inactive”.

Turning to `COc1ccc(NC(=O)Nc2ccc3c(c2)[C@@H]2C[C@H](CC(=O)N4CCN(C)CC4)O[C@@H](CO)[C@@H]2O3)cc1`, the cytotoxicity call was “inactive”. Then `Cc1noc(C)c1NC(=O)N(C)C[C@H]1Oc2ccc(NC(=O)C3CC3)cc2C(=O)N([C@H](C)CO)C[C@@H]1C`, with “inactive”; and `C[C@H]1CN([C@@H](C)CO)C(=O)c2cc(NC(=O)Nc3cccc4ccccc34)ccc2O[C@H]1CN(C)C(=O)Nc1ccc(F)cc1`, with “inactive”.

In the case of `COc1ccc(NC(=O)N(C)C[C@@H]2OCCCC[C@@H](C)Oc3ccc(NS(=O)(=O)c4ccc(F)cc4)cc3C(=O)N([C@H](C)CO)C[C@H]2C)cc1`, the cytotoxicity call was “inactive”. `CC(C)NC(=O)Nc1ccc2c(c1)C(=O)N([C@@H](C)CO)C[C@H](C)[C@@H](CN(C)S(=O)(=O)c1cccs1)O2`: the cytotoxicity call was “inactive”. `COc1ccc(S(=O)(=O)Nc2ccc3c(c2)C(=O)N([C@@H](C)CO)C[C@@H](C)[C@@H](CN(C)C(=O)CCC(F)(F)F)OCCCC[C@@H](C)O3)cc1`: the cytotoxicity call is “inactive”. As for `C[C@@H](O)CN1CCN(S(=O)(=O)C2CC2)CC1`, the cytotoxicity call was “inactive”. The entry for `COC(=O)c1c[nH]c(=S)n1C` is “inactive”; for `O=C(C[C@@H]1CC[C@@H]2[C@H](COC[C@@H](O)CN2Cc2cc(F)ccc2F)O1)N[C@@H]1CCN(Cc2ccccc2)C1` it is “inactive”; for `Cc1ccc(S(=O)(=O)Nc2ccc3c(c2)C(=O)N([C@@H](C)CO)C[C@H](C)[C@H](CN(C)Cc2ccc(Cl)c(Cl)c2)O3)cc1` it is “inactive”. The entry for `Cc1ccc(S(=O)(=O)Nc2ccc3c(c2)C(=O)N([C@H](C)CO)C[C@H](C)[C@H](CN(C)C(=O)Nc2cccc4ccccc24)OCCCC[C@H](C)O3)cc1` is “active”; for `C[C@@H]1CCCCO[C@@H](CN(C)C(=O)c2ccncc2)[C@H](C)CN([C@H](C)CO)C(=O)c2cc(NS(C)(=O)=O)ccc2O1` it is “inactive”.

Consider `C[C@@H]1CN([C@@H](C)CO)C(=O)c2cc(NS(=O)(=O)c3ccc(F)cc3)ccc2O[C@H]1CN(C)Cc1ccc(Oc2ccccc2)cc1`, for which the cytotoxicity call is “inactive”. Then `COc1ccc(CC(N)C(=O)NC2C(CO)OC(n3cnc4c(N(C)C)ncnc43)C2O)cc1.Cl.Cl` (centres undefined), with “active”; and `C[C@@H]1CN([C@H](C)CO)C(=O)Cc2cc(NC(=O)Nc3cccc4ccccc34)ccc2O[C@H]1CN(C)CC1CCCCC1`, with “inactive”; and `C[C@H](CO)N1C[C@H](C)[C@@H](CN(C)S(C)(=O)=O)Oc2ccc(NC(=O)NC3CCCCC3)cc2C1=O`, with “inactive”. Then `C[C@@H]1CCCCO[C@@H](CN(C)C(=O)Cc2ccccc2)[C@H](C)CN([C@@H](C)CO)C(=O)c2cc(NS(=O)(=O)c3cccs3)ccc2O1`, with “inactive”. Turning to `C[C@@H]1CCCCO[C@H](CN(C)C)[C@@H](C)CN([C@H](C)CO)C(=O)c2cc(NC(=O)Nc3ccc(C(F)(F)F)cc3)ccc2O1`, the cytotoxicity call is “inactive”.

Regarding `C[C@H](CO)N1C[C@H](C)[C@@H](CN(C)Cc2ccc3c(c2)OCO3)Oc2ccc(NC(=O)Nc3cccc4ccccc34)cc2CC1=O`, the cytotoxicity call was “inactive”. The entry for `C[C@@H]1CCCCO[C@@H](CN(C)S(=O)(=O)c2ccc(Cl)cc2)[C@H](C)CN([C@H](C)CO)C(=O)c2cc(NS(=O)(=O)c3ccc(F)cc3)ccc2O1` is “inactive”.

In the case of `C[C@H]1CCCCO[C@@H](CN(C)C(=O)Nc2ccc(C(F)(F)F)cc2)[C@@H](C)CN([C@@H](C)CO)C(=O)c2cc(NS(=O)(=O)c3cn(C)cn3)ccc2O1`, the cytotoxicity call was “inactive”.

For `CC(C)=CCc1c2c(c3occ(-c4ccc(O)c(O)c4)c(=O)c3c1O)C=CC(C)(C)O2`, the cytotoxicity call was “active”. Then `C[C@@H]1CCCCO[C@@H](CN(C)C(=O)NC2CCCCC2)[C@H](C)CN([C@@H](C)CO)C(=O)c2cc(NS(=O)(=O)c3ccccc3)ccc2O1`, with “active”; and `C[C@@H]1CN([C@@H](C)CO)C(=O)c2cc(NC(=O)C3CC3)ccc2O[C@@H]1CN(C)Cc1ccc(-c2ccccc2)cc1`, with “inactive”; and `O=C1C[C@@](C(=O)NCc2ccccc2)(c2ccc([N+](=O)[O-])cc2)[C@@H](c2ccc(CO)cc2)N1CC12CC3CC(CC(C3)C1)C2`, with “inactive”. Then `COc1ccc(S(=O)(=O)N(C)C[C@H]2OCCCC[C@H](C)Oc3ccc(NC(=O)C4CCCCC4)cc3C(=O)N([C@@H](C)CO)C[C@@H]2C)cc1`, with “inactive”; and `C[C@@H]1CN([C@H](C)CO)C(=O)c2cc(NC(=O)CCCN(C)C)ccc2O[C@H]1CN(C)Cc1ccccc1`, with “inactive”; and `Cc1ccc(S(=O)(=O)Nc2ccc3c(c2)C(=O)N([C@H](C)CO)C[C@@H](C)[C@H](CN(C)C(=O)c2ccccc2)OCCCC[C@@H](C)O3)cc1`, with “inactive”. The entry for `O=C(C[C@@H]1CC[C@@H]2[C@H](COC[C@H](O)CN2S(=O)(=O)c2ccc(F)cc2)O1)NCCN1CCCCC1` is “inactive”.

(Values after the antibiotic and cytotoxicity screens of Wong et al. (2023).)
